From PubChem BioAssay
T cruzi growth – T. cruzi intracellular proliferation inhibitors, primary screen, cell-based, beta-gal Tulahuen parasites, NIH3T3 host, luminescence | T. cruzi beta-gal in NIH3T3, GalScreen luminescence, 90 h | inhibition, % at 8.34 µM | 5.9% of 77,000 active | AID 624255, 2012;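 active means mean inhibition above about 93%, with at least 55% of replicates each passing it, limit read from the data, passing the limit was not always enough; inconclusive means only one of those two conditions holds; inactive means neither condition holds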
Pf Dd2 growth – P. falciparum Dd2 growth inhibitors, primary screen, SYBR Green fluorescence, single dose replicates. AID 1159554, 2015. activity change, % at 10 µM. 2.3% of 94,000 active. 72 h; hits give low values; in the data active means activity change below about -80%; inconclusive means no clear call, values can overlap the other calls
C diff HTS – C. difficile growth inhibitors, primary screen, HTS | Clostridium difficile clinical isolate growth, OD600, 24 h; hits give low values | growth activity, negative = inhibition, % at 16 µg/mL (by protocol) | 0.25% of 86,000 active | AID 1259249, 2017;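 active means mean growth activity at or below -80% and every replicate also at or below -80%; inconclusive means mean at or below -80% but some replicate above -80%; inactive means mean growth activity above -80%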
Hits are given with their value. In the library only some 6.7% were active in any assay of this set; here they are far more common.

N#C[C@H]1[C@@H](c2ccccc2C2=CCCC2)[C@H](CO)N1C(=O)C1CCOCC1 was read as Pf Dd2 growth inactive and C diff HTS inactive.
`OC[C@H]1[C@@H](c2ccc(-c3cccc(F)c3)cc2)[C@@H]2CN(CCC(F)(F)F)CCCCN12` gave T cruzi growth inactive, Pf Dd2 growth inactive and C diff HTS inactive.
`CO[C@@H]1CN(C)C(=O)c2cc(NC(=O)c3ccc(Oc4ccccc4)cc3)ccc2OC[C@@H](C)NC[C@@H]1C` gave T cruzi growth inactive, Pf Dd2 growth -92 and C diff HTS inactive.
`CN(C)C(=O)c1cccc(-c2ccc3c(c2)[C@H]2[C@H](CCN2C(=O)C2CCCC2)[C@H](CO)N3)c1` gave Pf Dd2 growth inactive and C diff HTS inactive.
`O=C(C[C@H]1C[C@@H]2c3cc(NC(=O)c4ccc5c(c4)OCO5)ccc3O[C@@H]2[C@@H](CO)O1)NCc1cc(F)ccc1F` gave T cruzi growth inactive and Pf Dd2 growth inactive.
For C[C@H](CO)N1C[C@H](C)[C@@H](CN(C)C(=O)Nc2ccc(C(F)(F)F)cc2)OCCCC[C@H](C)Oc2ccc(NS(=O)(=O)c3ccc(F)cc3)cc2C1=O the results were T cruzi growth inactive, Pf Dd2 growth inactive and C diff HTS inactive.
C[C@H]1CN([C@@H](C)CO)C(=O)c2c(c3ccccc3n2C)-c2ccccc2CO[C@@H]1CN(C)Cc1cccc(C(F)(F)F)c1 was read as Pf Dd2 growth -81.6 and C diff HTS inactive.
`C[C@H](CO)N1C[C@H](C)[C@H](CN(C)Cc2ccc(C(F)(F)F)cc2)OCCCC[C@H](C)Oc2ccc(NC(=O)CCCN(C)C)cc2C1=O` gave T cruzi growth inactive, Pf Dd2 growth -86.2 and C diff HTS inactive.
For CC(C)NC(=O)N(C)C[C@H]1Oc2ncc(C#CC3CC3)cc2C(=O)N([C@H](C)CO)C[C@H]1C the results were Pf Dd2 growth inactive and C diff HTS inactive.
Screening C[C@@H]1CCCCO[C@@H](CN(C)C(=O)Nc2ccc(F)cc2)[C@H](C)CN([C@H](C)CO)C(=O)c2cc(NC(=O)NC3CCCCC3)ccc2O1 returned T cruzi growth inactive, Pf Dd2 growth inactive and C diff HTS inactive.
For C[C@@H]1CN([C@H](C)CO)C(=O)Cc2cc(NS(=O)(=O)c3ccc(Cl)cc3)ccc2O[C@H]1CN(C)Cc1ccc(Oc2ccccc2)cc1 the results were T cruzi growth inactive, Pf Dd2 growth inactive and C diff HTS inactive.
For Cc1noc(C)c1S(=O)(=O)Nc1cccc2c1O[C@H](CN(C)CC1CC1)[C@H](C)CN([C@H](C)CO)C2=O the results were T cruzi growth inactive, Pf Dd2 growth inactive and C diff HTS inactive.
For O=C(Nc1cccc(Cl)c1)N[C@H]1CC[C@@H](CCNC(=O)C2CCC2)O[C@@H]1CO the results were Pf Dd2 growth inactive and C diff HTS inactive.
For C[C@@H]1CCCCO[C@H](CN(C)Cc2ccccc2)[C@H](C)CN([C@H](C)CO)C(=O)c2cc(NS(C)(=O)=O)ccc2O1 the results were T cruzi growth inactive, Pf Dd2 growth inactive and C diff HTS inactive.
For C[C@@H]1CCCCO[C@H](CN(C)C(=O)Nc2ccc(C(F)(F)F)cc2)[C@@H](C)CN([C@H](C)CO)C(=O)c2cc(NS(=O)(=O)c3ccccc3)ccc2O1 the results were T cruzi growth inactive, Pf Dd2 growth inactive and C diff HTS inactive.
Screening COc1ccc(C#Cc2ccc3c(c2)O[C@@H](CN(C)S(=O)(=O)c2ccccc2F)[C@H](C)CN([C@@H](C)CO)S3(=O)=O)cc1 returned Pf Dd2 growth -82.0 and C diff HTS inactive.
COc1ccc2c3c(n(C)c2c1)[C@H](CO)N(C(=O)CN1CCOCC1)CC31CN(Cc2ccncc2)C1 was read as Pf Dd2 growth inactive and C diff HTS inactive.
`C[C@@H]1CCCCO[C@@H](CN(C)Cc2ccncc2)[C@@H](C)CN([C@@H](C)CO)C(=O)c2cc(NS(=O)(=O)c3ccccc3)ccc2O1` gave T cruzi growth inactive, Pf Dd2 growth inactive and C diff HTS inactive.
For CC(C)CC#Cc1ccc2c(c1)O[C@@H](CN(C)Cc1ccc3c(c1)OCO3)[C@H](C)CN([C@@H](C)CO)S2(=O)=O the results were T cruzi growth inactive, Pf Dd2 growth -81.3 and C diff HTS inactive.
`COc1ccc(S(=O)(=O)N(C)C[C@@H]2Oc3ccc(NS(=O)(=O)c4cccs4)cc3C(=O)N([C@@H](C)CO)C[C@H]2C)cc1` gave T cruzi growth inactive, Pf Dd2 growth inactive and C diff HTS inactive.
Screening C[C@H](CO)N1C[C@H](C)[C@@H](CN(C)Cc2ccc3c(c2)OCO3)Oc2c(NC(=O)CCCCCC(=O)Nc3ccccc3N)cccc2C1=O returned Pf Dd2 growth -85 and C diff HTS inactive.
`O=C(C[C@@H]1CC[C@H]2[C@@H](COC[C@@H](O)CN2C(=O)Nc2ccc(Cl)c(Cl)c2)O1)NCc1ccc(Cl)cc1` gave T cruzi growth inactive, Pf Dd2 growth inactive and C diff HTS -91.
For C[C@@H]1CN([C@H](C)CO)C(=O)c2cc(C#CC3CCCCC3)cnc2O[C@@H]1CN(C)C(=O)Cc1ccccn1 the results were Pf Dd2 growth inactive and C diff HTS inactive.
O=C(C[C@H]1CC[C@@H]2[C@H](COC[C@H](O)CN2Cc2ccc(Oc3ccccc3)cc2)O1)N1CCc2ccccc2C1 was read as T cruzi growth inactive, Pf Dd2 growth inactive and C diff HTS inactive.
`C[C@@H]1CN([C@H](C)CO)C(=O)c2cc(NC(=O)Nc3ccccc3)ccc2O[C@@H](C)CCCCO[C@@H]1CN(C)C(=O)NC1CCCCC1` gave T cruzi growth inactive, Pf Dd2 growth -85 and C diff HTS inactive.
O=C(N[C@@H]1C=C[C@@H](CC(=O)N2CCN(c3ccccc3)CC2)O[C@H]1CO)c1ccccc1 was read as T cruzi growth inactive, Pf Dd2 growth inactive and C diff HTS inactive.
`CC(C)NC(=O)N[C@@H]1CC[C@H](CC(=O)NCc2ccc(Oc3ccccc3)cc2)O[C@@H]1CO` gave T cruzi growth inactive and Pf Dd2 growth inactive.
For CN(C)C(=O)c1ccc(-c2ccc3c(c2)[C@@H]2[C@@H](CCN2C(=O)C2CCCC2)[C@H](CO)N3C)cc1 the results were Pf Dd2 growth inactive and C diff HTS inactive.
C[C@H](CO)N1C[C@H](C)[C@H](CN(C)Cc2ccc(C(=O)Nc3ccccc3N)cc2)OCCCC[C@H](C)Oc2ccc(NC(=O)C3CCCCC3)cc2C1=O was read as Pf Dd2 growth -92.5 and C diff HTS inactive.
`CC(C)CC#Cc1ccc2c(c1)O[C@H](CN(C)C(=O)CC1CC1)[C@H](C)CN([C@H](C)CO)S2(=O)=O` gave Pf Dd2 growth inactive and C diff HTS inactive.
For Cc1ccc(S(=O)(=O)N(C)C[C@@H]2Oc3ccc(NS(=O)(=O)c4cn(C)cn4)cc3CC(=O)N([C@H](C)CO)C[C@@H]2C)cc1 the results were T cruzi growth inactive and Pf Dd2 growth inactive.
`C[C@@H]1CCCCO[C@@H](CN(C)S(=O)(=O)c2cccs2)[C@H](C)CN([C@H](C)CO)C(=O)c2cc(NC(=O)Nc3ccc(C(F)(F)F)cc3)ccc2O1` gave T cruzi growth inactive, Pf Dd2 growth inactive and C diff HTS inactive.
`COc1ccc(S(=O)(=O)N(C)C[C@H]2OCCCC[C@H](C)Oc3ccc(NC(=O)Cc4ccccc4)cc3C(=O)N([C@H](C)CO)C[C@H]2C)cc1` gave T cruzi growth inactive, Pf Dd2 growth -84.1 and C diff HTS inactive.
